Experimental data: PubChem BioAssay (NCATS)
Results filed as inconclusive are left out. Calls of active or inactive are those of the source. Calls come from the whole dose curve; as a rule, active = well fitted cell-killing curve with a large enough effect; inconclusive = small, poorly fitted or top-dose-only effect, or effect the other way; inactive = flat fitted curve, though single readings scatter.

Key:
Assay in all cases: Primary qHTS to identify gynecologic anti-cancer compounds using libraries of approved drugs and bioactive compounds (AID 1345084); note: nearly all actives have a fitted effect of over 55% in size
[1] = tested on: C33A; settings: Gynecologic cancer cell panel viability, ATPlite luminescence, 48 h; series mostly up to 57.5 µM
Outline: (§1)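 Cells, 1,000 per well, plated 16 h, then exposed 48 h at 37 C to compounds. Viability by ATPlite luminescence after 15 min at room temperature.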

[2] = tested on: CAOV3; settings: Gynecologic cancer cell panel viability, ATPlite luminescence, 48 h; series mostly up to 57.5 µM
Outline: as §1

[3] = tested on: CASKI; settings: Gynecologic cancer cell panel viability, ATPlite luminescence, 48 h; series mostly up to 57.5 µM
Outline: as §1

[4] = tested on: Es-2; settings: Gynecologic cancer cell panel viability, ATPlite luminescence, 48 h; series mostly up to 57.5 µM
Outline: as §1

[5] = tested on: HeLa; settings: Gynecologic cancer cell panel viability, ATPlite luminescence, 48 h; series mostly up to 57.5 µM
Outline: as §1

[6] = tested on: Hek293T; settings: Gynecologic cancer cell panel viability, ATPlite luminescence, 48 h, control line for the selectivity index; series mostly up to 57.5 µM
Outline: as §1

[7] = tested on: JEG-3; settings: Gynecologic cancer cell panel viability, ATPlite luminescence, 48 h; series mostly up to 57.5 µM
Outline: as §1

[8] = tested on: PA-1; settings: Gynecologic cancer cell panel viability, ATPlite luminescence, 48 h; series mostly up to 57.5 µM
Outline: as §1

[9] = tested on: SKOV3; settings: Gynecologic cancer cell panel viability, ATPlite luminescence, 48 h; series mostly up to 57.5 µM
Outline: as §1

[10] = tested on: Tov-21-G; settings: Gynecologic cancer cell panel viability, ATPlite luminescence, 48 h; series mostly up to 57.5 µM
Outline: as §1

[11] = tested on: Tov112D; settings: Gynecologic cancer cell panel viability, ATPlite luminescence, 48 h; series mostly up to 57.5 µM
Outline: as §1

[12] = tested on: OV90; settings: Gynecologic cancer cell panel viability, ATPlite luminescence, 48 h; series mostly up to 57.5 µM
Outline: as §1
% is set by controls: 0 for no effect and ±100 for the full control effect.

Fc1ccc(-c2nc(-c3ccccc3F)[nH]c2-c2ccncc2)cc1
inactive: Potency [1] | Potency [2] | Potency [3] | Potency [4] | Potency [5] | Potency [6] | Potency [7] | Potency [8] | Potency [9] | Potency [10] | Potency [11]

CCC/C=C/C(=O)O[C@H]1CC(C)(C)CC2[C@@]13[C@H](O)C[C@]1(C)[C@@]2(CCC2[C@@]4(C)CC[C@H](O[C@@H]5O[C@H](C(=O)O)[C@@H](O)[C@H](O[C@@H]6O[C@H](CO)[C@H](O)[C@H](O)[C@H]6O[C@@H]6O[C@@H](C)[C@H](O)[C@@H](O)[C@H]6O[C@@H]6OC[C@](O)(CO)[C@H]6O)[C@H]5O[C@@H]5O[C@H](CO)[C@H](O)[C@H](O)[C@H]5O)C(C)(C)C4CC[C@]21C)O[C@H]3O (stereo partly specified)
inactive: activity change, negative = cytotoxicity [1] 1.29% [at 6.55 µM] | activity change, negative = cytotoxicity [2] -15.9% [at 6.55 µM] | activity change, negative = cytotoxicity [3] -0.213% [at 6.55 µM] | activity change, negative = cytotoxicity [4] 3.48% [at 6.55 µM] | activity change, negative = cytotoxicity [5] 4.5% [at 6.55 µM] | activity change, negative = cytotoxicity [6] -25.4% [at 6.55 µM] | activity change, negative = cytotoxicity [7] 15.7% [at 6.55 µM] | activity change, negative = cytotoxicity [8] -0.263% [at 6.55 µM] | activity change, negative = cytotoxicity [9] -3.55% [at 6.55 µM] | activity change, negative = cytotoxicity [10] -24.3% [at 6.55 µM] | activity change, negative = cytotoxicity [11] 7.77% [at 6.55 µM]

CCC(CC)(NC(=O)C(C)C)C(=O)N[C@@H](CCCN=C(N)N)C(=O)NC1(C(=O)NC(c2ccc(F)cc2)c2ccc(F)cc2)CCCC1
inactive: Potency [1] | Potency [2] | Potency [3] | Potency [4] | Potency [5] | Potency [6] | Potency [7] | Potency [8] | Potency [9] | Potency [10] | Potency [11]

O=C(OC1CN2CCC1CC2)N1CCc2ccccc2C1c1ccccc1 (stereo unspecified)
inactive: Potency [1] | Potency [2] | Potency [3] | Potency [4] | Potency [5] | Potency [6] | Potency [7] | Potency [8] | Potency [9] | Potency [10] | Potency [11]

CC(=O)OC1CCC2(C)C(CCC3(C)C2CC=C2C4C(C)C(C)CCC4(C)CCC23C)C1(C)C(=O)O (stereo unspecified)
inactive: Potency [1] | Potency [2] | Potency [3] | Potency [4] | Potency [5] | Potency [6] | Potency [12] | Potency [8] | Potency [10] | Potency [11]

CN1CCC(c2cn(C)c3ccc(OS(=O)(=O)c4c(F)cccc4F)cc23)CC1
inactive: Potency [1] | Potency [2] | Potency [3] | Potency [4] | Potency [5] | Potency [6] | Potency [7] | Potency [8] | Potency [10] | Potency [11]

O=C(NCCN1CCC(n2c(=O)[nH]c3ccccc32)CC1)c1ccc2ccccc2c1
inactive: Potency [1] | Potency [2] | Potency [3] | Potency [4] | Potency [5] | Potency [6] | Potency [7] | Potency [8] | Potency [9] | Potency [10] | Potency [11]

COc1cc(CN(CCN)C(=O)c2cccs2)ccc1OCc1ccccc1
inactive: Potency [1] | Potency [2] | Potency [3] | Potency [4] | Potency [5] | Potency [6] | Potency [7] | Potency [8] | Potency [9] | Potency [10] | Potency [11]

NC(=O)C1=CC2C3C=CC2C(OC3=O)O1 (stereo unspecified)
inactive: Potency [1] | Potency [2] | Potency [3] | Potency [4] | Potency [5] | Potency [6] | Potency [12] | Potency [8] | Potency [9] | Potency [10] | Potency [11]

CCC(C)CNCC(=O)N1CCc2sccc2C1COc1cccc(C)c1 (stereo unspecified)
inactive: Potency [1] | Potency [2] | Potency [3] | Potency [4] | Potency [5] | Potency [6] | Potency [7] | Potency [8] | Potency [9] | Potency [10] | Potency [11]

C=C1C(=O)OC2/C=C(\C)CC3C=C(CC/C=C(\C)CCC12)C(=O)O3 (stereo unspecified)
inactive: Potency [1] | Potency [2] | Potency [3] | Potency [4] | Potency [5] | Potency [6] | Potency [7] | Potency [8] | Potency [11]

O=C(NC[C@H](O)CN1CCc2ccccc2C1)c1ccnc(NC2CCC2)c1
inactive: Potency [1] | Potency [2] | Potency [3] | Potency [4] | Potency [5] | Potency [6] | Potency [7] | Potency [8] | Potency [9] | Potency [10] | Potency [11]

Cc1csc(N(C(=O)CSc2ccc(-c3ccccc3)nn2)C2CC2)n1
inactive: Potency [1] | Potency [2] | Potency [3] | Potency [4] | Potency [5] | Potency [6] | Potency [7] | Potency [8] | Potency [10] | Potency [11]

Cc1cc(CS(=O)(=O)c2ccccc2)cc(OCc2ccc(CN3CCCC3CO)cc2)c1 (stereo unspecified)
inactive: Potency [1] | Potency [2] | Potency [3] | Potency [4] | Potency [5] | Potency [6] | Potency [7] | Potency [8] | Potency [10] | Potency [11]

COc1cccc(NCCC2(c3ccccc3)CC(C)(C)OC(C)(C)C2)c1
inactive: Potency [1] | Potency [2] | Potency [3] | Potency [4] | Potency [5] | Potency [6] | Potency [12] | Potency [8] | Potency [9] | Potency [10] | Potency [11]

O=S(=O)(Nc1ccccc1N1CCCCC1)c1ccc(Cl)s1
inactive: Potency [1] | Potency [2] | Potency [3] | Potency [4] | Potency [5] | Potency [6] | Potency [7] | Potency [8] | Potency [9] | Potency [10] | Potency [11]

Cc1cccc(-c2[nH]ncc2-c2ccnc3ccccc23)n1
inactive: Potency [1] | Potency [2] | Potency [3] | Potency [4] | Potency [5] | Potency [6] | Potency [7] | Potency [8] | Potency [9] | Potency [10] | Potency [11]
